The panel holds about 83,000 compounds, 20% with a hit somewhere; the sample as a whole holds those more often.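 48-hour exposure, single concentration, 96-well plates; percent growth endpoint where 0 means no net growth. Active: below 10.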 A number with no mark means an inactive call. The source made the active and inactive calls.
Tests used:
Experiment in all cases: NCI-60 one-dose screen, 48 h (100 = growth as untreated, 0 = no growth, -100 = all killed)
Details in all cases: 10 µM
[1] = tested on: 786-0 renal
[2] = tested on: MALME-3M melanoma
[3] = tested on: EKVX NSCLC
[4] = tested on: SN12C renal
[5] = tested on: TK-10 renal
[6] = tested on: ACHN renal
[7] = tested on: A498 renal
[8] = tested on: CCRF-CEM leukemia
[9] = tested on: RPMI-8226 leukemia
[10] = tested on: OVCAR-5 ovarian
[11] = tested on: OVCAR-4 ovarian
[12] = tested on: IGROV1 ovarian
[13] = tested on: OVCAR-3 ovarian
[14] = tested on: NCI/ADR-RES ovarian
[15] = tested on: BT-549 breast
[16] = tested on: MDA-MB-435 melanoma
[17] = tested on: MCF7 breast
[18] = tested on: HCT-116 colon
[19] = tested on: HCC-2998 colon
[20] = tested on: KM12 colon

SMILES | growth [1] | growth [2] | growth [3] | growth [4] | growth [5] | growth [6] | growth [7] | growth [8] | growth [9] | growth [10] | growth [11] | growth [12] | growth [13] | growth [14] | growth [15] | growth [16] | growth [17] | growth [18] | growth [19] | growth [20]
CC[C@]12C=CCN3CC[C@@]4(c5ccc(OC)cc5N(C)[C@H]4[C@@](O)(C(=O)OC)[C@@H]1OC(=O)CCCC[P+](c1ccc(OC)cc1)(c1ccc(OC)cc1)c1ccc(OC)cc1)[C@@H]32 | -92.9% (active) | -97.2% (active) | -59.7% (active) | -95.3% (active) | -88.2% (active) | -49.2% (active) | -54.7% (active) | -59.1% (active) | -68.8% (active) | -98.6% (active) | -37.7% (active) | -92% (active) | -71.8% (active) | 84.3% | -96.7% (active) | -88.5% (active) | -82.6% (active) | -94.9% (active) | -88.4% (active) | -68.8% (active)
COCCOCCOCCOc1ccc(-n2cc(-c3ccc(O[C@H]4O[C@@H]5OC6(C)CC[C@H]7[C@H](C)CC[C@@H]([C@H]4C)[C@@]57OO6)cc3)nn2)cc1 | 56.7% | 8.12% (active) | 26.7% | 83% | 36.7% | 17.4% | 93.8% | 53.7% | 20.9% | 72% | 28.8% | 50.2% | 46% | 34.2% | 3.83% (active) | 19.3% | 14.9% | 37.3% | 59.2% | 31.6%
C#CCCCN(CCNc1ccnc2cc(Cl)ccc12)C(=O)CCC(=O)O[C@@H]1O[C@@H]2OC3(C)CC[C@H]4[C@H](C)CC[C@@H]([C@H]1C)[C@@]24OO3 | 46.9% | 20.3% | 42.3% | 36.1% | 50.1% | 29.4% | 96% | 24.4% | 24.9% | 45.1% | 41.3% | 41.1% | 25.7% | 16.2% | 37.3% | 21.2% | 14.2% | 19.4% | 20.7% | 27.7%
